# Source: PubChem BioAssay (NCI)
# The panel holds about 83,000 compounds, 20% with a hit somewhere; the sample as a whole holds those more often.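 Cell lines were cultured in 96-well plates, exposed to a single compound concentration, and assessed for percent growth 48 hours later.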 Calls of active or inactive are those of the source. Rule for the calls: active = growth percent below 10; inactive = the rest.
# Tested on: HL-60(TB) leukemia
# Experiment: NCI-60 one-dose screen, 48 h (100 = growth as untreated, 0 = no growth, -100 = all killed)
# Settings: 10 µM unless noted
row,SMILES,growth
1,NC1=NC2(CCCC2)N(c2ccc(S(=O)(=O)Nc3nccs3)cc2)C(N)=N1,102% (inactive)
2,CCn1c(SCC(=O)Nc2cccc(C(=O)/C=C/c3ccc(Br)cc3)c2)nc2ccccc2c1=O,84.7% (inactive)
3,O=C(CCCCCCNC(=O)C(O)(O)C(F)(F)F)Nc1ccc(Cl)cc1,9.84% (active)
4,OC1CCN(CCCOc2c3ccc(Cl)cc3nc3c2oc2ccccc23)CC1,-35% (active)
